IL-1B inflam inh = qHTS for Inhibitors of Inflammasome Signaling: IL-1-beta AlphaLISA Primary Screen. activity change, % at 57.5 µM. actives 4.7% (n = 360,000). THP-1 LPS/ATP IL-1B secretion, AlphaLISA, 16 h; active compounds read low; in the data active = activity change below about -50%; inconclusive = mostly about -30% to -49%
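Secreted IL-1B measured by AlphaLISA bead assay after 16 h compound exposure of THP-1 cells; compounds (final up to 57.5 uM) added 1 h before LPS (250 ng/mL) and ATP (1.25 mM) stimulation; lower signal means less secretion.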
HT1080 IDH1KD tx = qHTS for induction of synthetic lethality in tumor cells producing 2HG: qHTS for the HT-1080-IDH1KD cell line. HT-1080 IDH1 knockdown viability, ATP luminescence, 48 h. Potency, µM (doses to about 46.1 µM), usual class: cytotoxic. actives 2% (n = 360,000)
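Viability of IDH1-knockdown HT-1080 fibrosarcoma cells was assessed by CellTiter-Glo after 48 h at 37 °C with titrated compound; concentration-effect curves were classified by fit quality and response size.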
TDP1 cell CPT = qHTS for Inhibitors of human tyrosyl-DNA phosphodiesterase 1 (TDP1): qHTS in cells in presence of CPT | Potency, µM (highest dose often 46.2 µM), most hits filed as inhibitors | chicken DT40 Tdp1-/-;hTDP1 cells + 20 nM CPT, ATP luminescence, 48 h | actives 12% (n = 420,000); also: nearly all actives have a fitted effect of over 55% in size
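Chicken DT40 Tdp1-/- cells complemented with human TDP1, 400 cells/well, exposed to compounds plus 20 nM camptothecin for at least 48 h at 37 C; viability read as ATP content by CellTiter-Glo luminescence.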
DT40 TDP1 no CPT = qHTS for Inhibitors of human tyrosyl-DNA phosphodiesterase 1 (TDP1): qHTS in cells in absence of CPT | actives 15% (n = 420,000) | Potency, µM (titrated, usually from 46.2 µM), hits mostly inhibitors | DT40 Tdp1-/- hTDP1 cells, no CPT, ATP luminescence, 48 h; also: nearly all actives have a fitted effect of over 55% in size
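Growth of hTDP1-complemented DT40 Tdp1-knockout cells is measured by ATP luminescence after at least 48 hr compound exposure at 37 °C, with DMSO substituting for the 20 nM CPT used in the parallel screen.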
HT1080NT lethal = qHTS for induction of synthetic lethality in tumor cells producing 2HG: qHTS for the HT-1080-NT fibrosarcoma cell line; Potency, µM (highest dose often 46.1 µM), hits mostly cytotoxic; actives 1.6% (n = 360,000); HT-1080-NT fibrosarcoma viability, CellTiter-Glo ATP luminescence, 48 h;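 also: NT is the 2HG producing partner of a matched IDH1 knockdown line; nearly all actives have a fitted effect of over 55% in size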
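Read-out is CellTiter-Glo luminescence after 10 minutes at room temperature, following 48 hours' compound treatment of HT-1080-NT cells (750 cells/well, RPMI, 5% FBS, 37 degrees C).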
A number is an active result; - = inactive; ? = inconclusive; . = not tested or not shown; ! = not confirmed by another sample; [ ] = another dose, or the depositor's remark. Rows were chosen to be rich in hits. Some 19% of all compounds tested hit in one or more screens of this group. Unless noted, calls follow the shape of the dose curve; as a rule, active = well fitted curve in the direction sought with a large enough effect; inconclusive = small, poorly fitted or top-dose-only effect, or another doubt; inactive = no such curve, though single readings can be large; an effect the other way counts as inactive or inconclusive.

SMILES	IL-1B inflam inh	HT1080 IDH1KD tx	TDP1 cell CPT	DT40 TDP1 no CPT	HT1080NT lethal
CN1C2CC(OC(=O)C(CO)c3ccccc3)CC1C(O)C2 (centres undefined)	.	.	-	-	.
CCCCCn1c(=O)c(C(=O)Nc2cccc(C)n2)c(O)c2ccccc21	-	-	-	?	-
C[C@H]1CCCC=CC2C[C@H](O)C[C@@H]2[C@H](O)C=CC(=O)O1 (some centres undefined)	.	.	0.028µM	0.15µM	.
O=c1[nH]c(=O)n(-c2ccccc2F)c(O)c1/C=C1\C=Nc2ccccc21	-	-	16µM	21µM	-
CCCCN=C[C@]12CCC(O)CC1(O)CCC1[C@@H]2CC[C@]2(C)[C@H](C3C=CC(=O)O3)CCC12O (some centres undefined)	-76	1.5µM	?	16µM	1.8µM
O=C(Cc1ccccc1)Oc1ccc([N+](=O)[O-])cc1	-	-	-	-	-
CCCCc1nn2c(=O)cc(COC(=O)Cc3ccccc3)nc2s1	.	.	-	-	.
CCOC(=O)[C@]12Cc3c(cc(OC)c(OC)c3OC)[C@H]1N(C(C)C)C(=O)c1cc(OC)ccc12	-113	18µM	9.2µM	7.3µM	15µM
O=C(C(Cc1ccccc1)NS(=O)(=O)c1ccc(F)cc1)N1CCC2(CC1)OCCO2 (centres undefined)	-	-	-	-	-
C[C@]12CCC3C(CCC4=CC(O)CC[C@@]43/C=N/O)C1(O)CCC2C1=CC(=O)OC1 (some centres undefined)	-71	0.82µM	-	?	3.3µM
CC1=C(C(=O)Nc2ccccc2)C(c2ccc(C)cc2)N=C(Nc2nc3ccccc3o2)N1 (centres undefined)	-	11µM	18µM	?	?
COC(=O)C1=C(c2ccc(F)cc2OCc2ccccc2)C[C@@H]2CC[C@H]1N2C(=O)NCc1ccc(C(F)(F)F)cc1	-52	-	23µM	?	-
Cc1cc(C=C2C(=O)NC(=S)NC2=O)c(C)n1-c1ccc2c(c1)OCO2	-101	?	?	?	-
CC(=O)c1c(C)[nH]c(C(=O)N2CCC3(CC2)OCCO3)c1C	-	-	-	-	-
Cc1cc(C(=O)OCC(=O)Nc2ccccc2F)c(C)n1C1CC1	-	-	?	-	-
O=C(CCN1CC2CCC(CC2)C1)c1cccs1	-	?	2.1µM	4.1µM	-
C=CCc1cccc(C=Nc2c[nH]c(=O)[nH]c2=O)c1O	-	-	18.4µM	-	-
CC=C(C)C(=O)O[C@H]1C(C)=C2[C@@H]3OC(=O)[C@@](C)(O)[C@@]3(O)[C@@H](OC(=O)CCC)C[C@](C)(OC(C)=O)[C@@H]2[C@@H]1OC(=O)CCCCCCC	.	.	0.206µM	0.116µM	.
CCc1ccc(-c2nc(CSCC(=O)N3CCN(c4ccc(F)cc4)CC3)c(C)o2)cc1	.	.	21µM	?	.
CN(C(=O)Oc1ccc([N+](=O)[O-])cc1)c1ccccc1	-56.1	-	-	-	-
CC(=O)c1ccc(OC(=O)N(C)c2ccccc2)cc1	-	-	-	-	-
c1ccc(C2CC3CC4(CCCC4)N2O3)cc1 (centres undefined)	-	-	-	-	-
O=C(O)[C@@H]1CSC(c2cccnc2)N1 (some centres undefined)	.	.	-[9.04 µM]	-[9.04 µM]	.
CC(=O)c1cccc(-c2ccnc3c2CC(C(=O)NCCc2ccccc2)O3)c1 (centres undefined)	-	?	4.61µM	3.66µM	?
CC(C)c1ccc(OCC(=O)Nc2cc(-c3nc4ncccc4o3)ccc2Cl)cc1	.	.	?	6.51µM	.
SMILES	IL-1B inflam inh	HT1080 IDH1KD tx	TDP1 cell CPT	DT40 TDP1 no CPT	HT1080NT lethal
Cc1ncc(CNC(=O)N(CCCl)N=O)c(N)n1	-	-	20.6µM!	?	-
CC(=O)c1c(O)cc2c3c1OC(C)(C)C1CCC(C)(CC31)O2 (centres undefined)	-	-	21µM	13µM	-
O=P(N1CC1)(N1CC1)N1CCc2ccccc21	-	-	7.31µM	8.2µM	?
Cc1ccc(CN2C3CCCC2CC(NC(=S)NCc2ccccc2)C3)cc1 (centres undefined)	-65	?	?	?	23µM
COc1ccc2c(c1)c(CCN)c(C)n2Cc1ccccc1	-52	?	?	21µM	?
O=C(CCl)NCC1CCCO1 (centres undefined)	-	-	-	-	-
CCCCC[C@@H]1CCCCC[C@H](O)C[C@H](O)[C@@H](O)/C=C/C(=O)O1	-	-	?	?	-
COc1ccc(OC)c(CNCCc2ccc(OC)c(OC)c2)c1	-	-	-	-	-
CN1CCC2(CC1)CCN(C(=O)c1ccco1)CC2	.	.	-	-	.
COc1cc(CN2CCc3nc(N4CCN(c5ncccn5)CC4)ncc3C2)cc(OC)c1OC	.	.	8.2µM	8.2µM	.
COC(=O)[C@@]12CCCCN1[C@H](c1ccc(-c3ccc(Cl)c(Cl)c3)c(OC)c1)[C@@H]1C(=O)N(C)C(=O)[C@@H]12	-52	-	12µM	10µM	-

Screens from PubChem BioAssay.
